# From PubChem BioAssay
# TRHR enhancer – allosterically enhances the human TRH receptor; P34981; TRHR cells, fluo-8 calcium fluorescence, EC20 TRH enhancement; enhancement, % at 2 µM; 360,000 tested, 0.66% active; AID 493056; in the data active = enhancement above about 30%; note: 0% is about no effect
# Target sequence (P34981 whole entry, looked up): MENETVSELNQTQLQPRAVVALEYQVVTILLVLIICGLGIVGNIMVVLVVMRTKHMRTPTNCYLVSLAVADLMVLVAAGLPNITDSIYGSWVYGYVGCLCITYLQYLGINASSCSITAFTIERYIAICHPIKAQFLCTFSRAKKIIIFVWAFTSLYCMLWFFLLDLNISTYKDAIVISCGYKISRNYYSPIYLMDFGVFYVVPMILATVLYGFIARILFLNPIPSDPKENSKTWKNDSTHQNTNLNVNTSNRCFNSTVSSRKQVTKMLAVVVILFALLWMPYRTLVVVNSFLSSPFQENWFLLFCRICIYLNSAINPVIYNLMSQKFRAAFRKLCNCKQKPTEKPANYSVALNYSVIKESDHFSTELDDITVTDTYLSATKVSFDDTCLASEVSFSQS
#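 TRHR-expressing cells loaded with fluo-8 calcium dye were read kinetically (ex 480/em 530) during compound addition, then stimulated with an EC20 of TRH (10 nM final). Enhancement of the Gq-mediated intracellular calcium response was scored.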
# D1 agonist – agonists of human D1 dopamine receptor. activation, % at 2 µM. 360,000 tested, 1% active. AID 504660. HEK293 T-REx D1 cells, calcium flux, agonist mode; note: 0% is about no effect
#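 Inducible HEK293 T-REx D1 cells, force-coupled to calcium signalling, were plated at 4000 cells/well with tetracycline and held overnight at 30 C. After no-wash calcium dye loading, compound-evoked calcium rise over 180 s flagged agonists.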
# D1 PAM – human D1 dopamine receptor positive modulation; HEK293 TREx D1 cells, calcium flux, dopamine EC20 potentiation; P21728; 360,000 tested, 0.036% active; potentiation, % at 10 µM; in the data active = potentiation above about 30%; note: 0% is about no effect
# D1 antagonist – blocks dopamine activation of the human D1 receptor; AID 504652; P21728; 360,000 tested, 3.2% active; activity change, negative = inhibition, % at 10 µM; HEK293 TREx D1 cells, calcium flux, dopamine EC80; stronger effect = lower value; in the data active = activity change below about -30%; note: % is set by controls: 0 for no effect and ±100 for the full control effect
#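 Tetracycline-induced HEK293 Trex D1 cells, force-coupled to calcium, dye-loaded; compounds added and read 180 s, then EC80 dopamine added and calcium flux tracked kinetically another 180 s.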
# TRHR ag – TRH receptor (human) agonism. P34981. TRHR cells, calcium flux fluo-8, FDSS agonist mode. activation, % at 2 µM. 360,000 tested, 0.18% active; note: 0% is about no effect
#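 In this calcium-flux screen, cells bearing human TRHR are dye-loaded with fluo-8, baselined for 10 cycles, then exposed to library compounds; positive kinetic calcium responses during the agonist phase mark hits, with TRH as control.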
# * marks the source's active call; other numbers are inactive results; . = no result shown. Sampled rows, rich in hits. Any-hit rate of the full collection: about 4.7%. Cut-off read from the data, not from the text of the source, unless noted: active = activation above about 30%; inactive = the rest.
SMILES,TRHR enhancer,D1 agonist,D1 PAM,D1 antagonist,TRHR ag
CC1CC(C)CN(CC(=O)N2CCc3[nH]c4ccccc4c3C2)C1 (configuration not stated),1,9,0,-6,0
O=C(C1CCCCN1S(=O)(=O)c1ccccc1)N1CCCCC1 (configuration not stated),9,-1,0,14,-1
Cc1cccc(Cn2c(C)nc3c(N)c(C)c(C)cc32)c1,1,6,-4,-12,0
Cc1cc(C=C2C(=O)c3ccccc3C2=O)c(C)n1-c1cccc(C(=O)O)c1,4,8,-2,-4,9
Cc1nnc(N2C(=O)C(O)=C(C(=O)c3ccco3)C2c2ccc(C(C)(C)C)cc2)s1 (configuration not stated),-2,28,-5,3,8
CC(C)(C)NC(=O)C(OC(=O)c1ccco1)c1ccccc1F (configuration not stated),7,-1,-3,-38*,0
COc1ccc(CNC(=O)c2ccc3nc(CCc4ccccc4)oc3c2)cc1OC,7,22,-3,-5,0
Cc1cc(Cl)ccc1Oc1ncc(-c2ccc(Cl)cc2)cn1,-3,7,7,-66*,0
O=C1C(Cl)=C(NCCc2ccccc2)C(=O)N1CCc1ccccc1,4,0,0,3,-1
COc1cc(OC)c(OC)cc1CN1CCCC(C(=O)c2sccc2C)C1 (configuration not stated),3,9,-11,-38*,-1
Cc1ccc(N(Cc2cccs2)C(=O)COc2cccc(C)c2)cc1,2,11,0,-14,1
COc1ccc(NC(c2ccc(F)cc2)c2nnc(-c3ccccc3Cl)o2)cc1Cl (configuration not stated),-6,3,0,9,0
COc1ccc(NS(=O)(=O)/C=C/c2ccccc2)cc1,6,4,4,-11,0
CC(=O)CN1C(=O)NC2(CCCc3ccccc32)C1=O (configuration not stated),0,1,7,11,0
CC(=O)c1cccc(NC(=S)NC(=O)c2ccccc2Cl)c1,5,6,-3,-31*,0
O=C(c1ccc(Cl)cc1)N1CCCC(C(=O)N2CCCCC2)C1 (configuration not stated),-4,2,-4,16,0
CC(=O)c1ccc(NC(=O)Nc2ccc(Cl)cc2)cc1,-4,30,-5,-35*,-1
CCOC(=O)c1sc(NC(=O)c2cccc(S(=O)(=O)N3CCN(C)CC3)c2)cc1C,-1,15,-5,-35*,-1
CCC(=O)N1c2ccccc2CC1C(=O)NCCc1ccccc1Cl (configuration not stated),-5,-2,0,14,-1
Nc1ccc(Oc2ccc(F)cc2)nc1,34*,5,-5,-18,0
CCCS(=O)(=O)Nc1cccc(-c2cn3ccc(C)cc3n2)c1,-1,3,4,8,-3
CC(=O)c1ccc(OC(=O)c2ccc(Br)o2)cc1,0,59*,-4,-16,-2
COCCNC(=O)c1cc2sccc2n1C,5,1,-7,-8,0
Cc1nc(-c2cccc(NC(=O)Nc3ccc([N+](=O)[O-])cc3)c2)no1,-9,25,-6,-45*,2
CC(=O)Nc1cc[n+](CC(=O)c2ccc(Cl)cc2)cc1,1,2,1,-33*,1
SMILES,TRHR enhancer,D1 agonist,D1 PAM,D1 antagonist,TRHR ag
COCCn1c(=O)[nH]c2cc(C(=O)NCCCN3CCN(c4ccc(F)cc4)CC3)ccc2c1=O,5,2,-3,-39*,0
c1ccc(Cn2nnnc2CN2CCOCC2)cc1,3,4,-11,-34*,0
CC(C)(C)c1ccc(S(=O)(=O)NC(Cc2ccccc2)C(=O)O)cc1 (configuration not stated),-6,3,0,-32*,0
CSc1c(C#N)c(N)nc2sc(C(=O)c3ccccc3)c(N)c12,3,37*,0,-11,9
CC(=O)c1cccc(NC(=S)NC(=O)c2ccc(C)cc2Cl)c1,-4,6,0,-19,0
O=C1Nc2cc(C(=O)N3CCOCC3)ccc2SC1N1CCOCC1 (configuration not stated),5,-1,0,-7,-1
CCOc1ccc(NC(=O)CCCn2c(C)c3cnn(-c4ccccc4)c(=O)c3c2C)cc1,5,-2,0,0,-1
O=C(N/N=C/c1ccc(OC(=O)c2ccccc2Cl)cc1)c1ccccn1,31*,1,3,-15,0
Cc1cc2c(n1-c1ccc(C(=O)NCCc3ccc(Cl)cc3)cc1)CCC(C)C2 (configuration not stated),31*,2,-2,9,0
O=C(CCc1ccccc1)Nc1ccc(F)c([N+](=O)[O-])c1,-4,10,-3,-18,-1
NC(=O)C1CCN(C(=O)Nc2csc3ccccc23)CC1,-8,0,3,-61*,1
COc1ccccc1/C=C/C(=O)c1ccc(Cl)cc1,-7,12,-6,-36*,0
Cc1ccccc1Cn1ccc(NC(=O)CCSc2nc(-c3ccco3)cc(C(F)(F)F)n2)n1,-4,8,-2,31,0
O=c1[nH][nH]c(-c2ccccc2)c1C=Nc1ccc(Cl)cc1,2,0,3,24,0
O=C(NC1CCCC1)c1cccc2c1C(=O)c1ccc(N3CCCCC3)cc1S2(=O)=O,9,6,-4,17,10
Cc1nc(=O)c(-c2ccccc2)c(C)n1CCCCCC(=O)O,-2,3,0,-7,1
CS(=O)(=O)NN1C(=O)c2ccccc2NC1c1ccccc1O (configuration not stated),-5,0,-4,-13,0
Cc1cc2c(cc3c(SCc4ccccc4Cl)nnc(C)n32)o1,3,0,-2,0,0
CCCc1ncc(CN2CCCC(C(=O)Nc3ccc(-c4cccc(OC)c4)cc3)C2)cn1 (configuration not stated),3,27,-4,-14,0
Cc1ccc(C23CC4CC(CC(C(=O)NN)(C4)C2)C3)cc1,-7,0,-4,-1,0
